The whole screen tested about 360,000 compounds, of which about 17,000 (4.7%) were called active. About 5% were inconclusive and are not listed. Cut-off read from the data, not from the text of the source: active = activity change below about -50%; inconclusive = mostly about -30% to -49%; inactive = weaker than that. The sample as a whole holds a higher share of actives than the screen did.
% is set by controls: 0 for no effect and ±100 for the full control effect.

This assay can be described thus: qHTS for Inhibitors of Inflammasome Signaling: IL-1-beta AlphaLISA Primary Screen. The note with it: THP-1 LPS/ATP IL-1B secretion, 16 h; at 57.5 µM, active compounds read low. In short, it runs like this: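 Secreted IL-1B measured by AlphaLISA bead assay after 16 h compound exposure of THP-1 cells; compounds (final up to 57.5 uM) added 1 h before LPS (250 ng/mL) and ATP (1.25 mM) stimulation; lower signal means less secretion.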
In general terms: Quantitative high-throughput screening tests each substance at several concentrations.
For `N#Cc1cc([N+](=O)[O-])ccc1NCC1CCCO1` (stereo not given), the activity change is 16.2% (inactive).

For the compound `COc1ccccc1NC(=O)Nc1nnc(Cc2ccc(F)cc2)s1`, the activity change was 28.6% (inactive).

Take `O=S1(=O)C=C(SCCN2CCCC2)c2ccccc21`: the activity change was -84.4% (active).

Take `CC1=C(C(=O)N2CCOCC2)CC(CC(=O)NCCCN(C)C)C(=O)N1Cc1ccc(C(C)(C)C)cc1` (stereo not given): the activity change is -21.9% (inactive).

`C/C(N)=C(/C#N)C(=O)COC(=O)CNS(=O)(=O)c1ccc(C)cc1`: the activity change is -8.82% (inactive).

With `Cc1ccccc1-n1c(SCC(=O)NCc2cccs2)nnc1-c1ccncc1`, the activity change was -2.89% (inactive).

Consider `Cc1cccc(C)c1N1CCN(S(=O)(=O)N2CCOCC2)CC1`, for which the activity change is 0% (inactive).

Take `Cc1ccc(OCC(O)CN2CCN(CC(O)COc3ccc(C)cc3Cl)CC2)c(Cl)c1` (stereo not given): the activity change is 4.54% (inactive).

Consider `COc1cc(C(=O)OCCCN2CCOCC2)cc(OC)c1OC`, for which the activity change is -2.32% (inactive).

Take `O=C(NCc1cccnc1)c1cc(C2CCCCN2C(=O)CCc2ccccc2)on1` (stereo not given): the activity change is 19.3% (inactive).

On to `COc1ccc(-c2nc(N)ncc2-c2ccc(Cl)cc2)c(O)c1`, for which the activity change was -11.3% (inactive).

Take `CC(=O)Nc1nc2ccccc2n1Cc1ccc(C)cc1`: the activity change is -12.8% (inactive).

As for `COC(=O)[C@]12CCCCC=C1N(CCC1=CCCCC1)C(=O)[C@H](CC(=O)NCC1CCCCC1)C2`, the activity change was -28.6% (inactive).

As to `Cc1ccc(-c2csc(NC3OC(=O)c4ccccc43)n2)cc1` (stereo not given), the activity change was -99% (active).

For `Cc1cc(NC(=O)Nc2ccccc2[N+](=O)[O-])no1`, the activity change is -17.8% (inactive).

Regarding `CC(C)(C)c1ccc(/C=C2\SC(=O)N=C2N)cc1`, the activity change was 3.39% (inactive).

With `COc1cc(SC#N)ccc1N=Cc1c(C)[nH]n(-c2ccc(C)cc2)c1=O`, the activity change is -83.8% (active).

Consider `CCOC(=O)c1c(NC(=O)CCl)sc(C(=O)N(CC)CC)c1C`, for which the activity change was -99.1% (active).

`Cc1cccc(C(=O)Nc2ccc(CC(=O)O)cc2)c1`: the activity change is 0% (inactive).

As for `Cc1noc(C)c1/C=N/Nc1ccc2ccccc2n1`, the activity change was -70.6% (active).

`O=S1(=O)CCC(NC(=S)SCc2ccccc2Br)C1` (stereo not given): the activity change is -69% (active).

Turning to `CC1(c2cccc(N)c2)OCCO1`, the activity change is -13.4% (inactive).

`O=S(=O)(Nc1cc(Cl)ccc1N1CCOCC1)c1ccccc1Cl`: the activity change was -27.8% (inactive).

For the compound `COc1ccc(NC(=S)NCC2CCN(c3ccc(OC)cc3)C2)cc1` (stereo not given), the activity change was -82.6% (active).

For the compound `CC(CC(=O)C1C(C)C=CCC1(C)C)NNC(N)=O` (stereo not given), the activity change was 2.93% (inactive).

For the compound `NC(=O)c1ncn([C@@H]2O[C@H](CNCc3cnc(N4CCOCC4)s3)[C@@H](O)[C@H]2O)n1`, the activity change was 17.3% (inactive).

For the compound `CCCCCCN1C[C@H](O)[C@@H](n2cc(C3CC3)nn2)C[C@@H]1c1ccc(Cl)cc1`, the activity change was 82% (inactive).

For `COc1cc(/C=C(/NC(=O)c2ccc(Cl)cc2Cl)C(=O)O)cc(OC)c1OC`, the activity change was 2.22% (inactive).

Turning to `CC(C)(C)c1nc2ccccc2c(=O)n1N1C(=O)c2ccccc2C1=O`, the activity change is -1.36% (inactive).

With `Cc1ccc(C(=O)Nc2ccccc2-c2ccccc2)cc1S(=O)(=O)Nc1ccccc1`, the activity change is -69.2% (active).

With `O=C(CCCN1CCc2[nH]c3ccc(F)cc3c2C1)c1ccc(F)cc1`, the activity change was -79.8% (active).

Take `CCc1nc2c(OCCOc3ccccc3)cccn2c1N(C=O)Cc1ccc(OC)cc1`: the activity change was 29.8% (inactive).

For `CCCCCCNC(=O)O[C@H]1CN(C(=O)OC(C)C)N(C(=O)OC(C)C)[C@@H]2CN(S(=O)(=O)c3ccc(C)cc3)C[C@]12O`, the activity change is -63.8% (active).

As to `CC1(C(=O)NCc2ccccc2)CSCC(=O)N1CCCn1ccnc1` (stereo not given), the activity change was -3.98% (inactive).

Turning to `CN(Cc1ccccc1)C(=O)c1ccc(COc2ccccc2)cc1`, the activity change is -71.5% (active).

For `CC1Cc2[nH][nH]c(=O)c2C(C2CCCC2)O1` (stereo not given), the activity change is 16.7% (inactive).

Take `CCCCn1nnnc1C1(C)CCC(=O)N1Cc1ccc(OC)c(OC)c1` (stereo not given): the activity change was 0% (inactive).

Consider `CCN1/C(=C\c2ccc3ccccc3[n+]2CC)Sc2cc(C)ccc21`, for which the activity change is -99.7% (active).

`CC(C)c1ccc(N2CC(C(=O)Nc3nccs3)CC2=O)cc1` (stereo not given): the activity change was -0.66% (inactive).

On to `CN(C)Cc1ccc(F)cc1Sc1cc(Cl)ccc1Cl`, for which the activity change was 4.08% (inactive).

For `CC1(C)COC(c2cccn2Cc2ccccc2Cl)=N1`, the activity change is 1.85% (inactive).

Take `CC(C)(C(=O)N1CCC1(C)C(=O)NS(=O)(=O)c1ccc(Br)cc1)c1ccccc1` (stereo not given): the activity change is 17% (inactive).

As to `CCCCCc1c(-c2cccc(Br)c2)ncn1CCc1ccccc1OC`, the activity change was -27.9% (inactive).

Turning to `COCCN(CCOC)S(=O)(=O)c1ccc(/C(O)=C(\C#N)c2nc3ccccc3[nH]2)cc1`, the activity change was -11.3% (inactive).

On to `O=C(O)CC12CC3CC(C1)CC(n1ncc(NCc4ccc(F)cc4)c(Cl)c1=O)(C3)C2`, for which the activity change was -16% (inactive).

Take `COc1ccc(/C=C2/CCCc3ccccc3C2=O)cc1`: the activity change is 0% (inactive).

As to `CCOc1ccccc1-c1cc(C(=O)N/N=C(\C)c2cccnc2)c2ccccc2n1`, the activity change is 6.38% (inactive).

For the compound `CCN(Cc1ccncc1)C(=S)Nc1ccccc1C`, the activity change is 9.34% (inactive).

In the case of `COc1ccc(CNC(=O)C2CCN(S(C)(=O)=O)CC2)cc1`, the activity change is 14.1% (inactive).

`Cc1cn(C2CC(O)C(CO)O2)c(=O)n(CCCc2ccccc2)c1=O` (stereo not given): the activity change is 0% (inactive).

In the case of `CC(=O)NC(C)c1nc2ccccc2n1Cc1ccccc1F` (stereo not given), the activity change is 21.9% (inactive).

As to `COc1ccc(C(C(=O)Nc2c(C)cccc2C)N2CCN(c3ccc(C)cc3)CC2)cc1` (stereo not given), the activity change is -9.64% (inactive).

For the compound `COc1ccc(-c2csc3nc(-c4ccccc4F)oc(=O)c23)cc1OC`, the activity change is -84.4% (active).

For the compound `Cc1cc(C)cc(N(CC(=O)NC2CCCC2)C(=O)CCC(=O)Nc2cc(C)on2)c1`, the activity change was 23.6% (inactive).

For `COCCCNc1ccn2nc(-c3ccc(CC(C)C)cc3)cc2n1`, the activity change was 47% (inactive).

Regarding `O=C(Nc1ccc(F)cc1)c1ccc(S(=O)(=O)NCc2cccnc2)cc1`, the activity change was -4.04% (inactive).

`O=C(OCc1ccccc1)N1CCC2CC1c1cc(N3CCN(S(=O)(=O)c4cc(Cl)cc(Cl)c4)CC3)ccc12` (stereo not given): the activity change was 21.9% (inactive).

As for `Cc1ccc(C)c(S(=O)(=O)N2CCN(c3ncnc4sccc34)CC2)c1`, the activity change is -53.3% (active).

On to `Cc1ccc(NC(=O)CN2CCc3ccccc3C2)cc1`, for which the activity change is 7.54% (inactive).

Turning to `CC1CCN(C(=O)COC(=O)CCC(=O)c2cccs2)CC1`, the activity change is 5.83% (inactive).

As for `C[C@H](CO)N1C[C@H](C)[C@H](CN(C)CC2CC2)Oc2ccc(NC(=O)CCN3CCOCC3)cc2C1=O`, the activity change is 18.8% (inactive).

In the case of `Cc1ccc(S(=O)(=O)N(C)C)cc1NC(=O)c1n[nH]c(=O)c2ccccc12`, the activity change was -9.1% (inactive).

`CC(=O)Nc1c2c(nn1-c1ccc(C)cc1C)CS(=O)C2` (stereo not given): the activity change was 13.7% (inactive).

As for `COC1C(CO)OC(n2cnc3c(=S)nc(N)[nH]c32)C1O` (stereo not given), the activity change was 2.88% (inactive).

With `O=C(COc1ccc(Cl)cc1)N1CCN(c2cccc(C(F)(F)F)c2)CC1`, the activity change is -4.57% (inactive).

With `Cc1ccc2c(c1)c1ncnc(N3CCc4ccccc4C3)c1n2C`, the activity change was -19.9% (inactive).

For `CCN(CC)c1ccc(C(=O)Nn2c(C)nc3ccccc3c2=O)cc1`, the activity change was 18.5% (inactive).

Turning to `COc1ccc(-c2cc3ncccc3cn2)cc1`, the activity change is 15.7% (inactive).

Take `Cc1nnc(NC(=O)CCCOc2ccccc2)s1`: the activity change is 19.1% (inactive).

`COc1cc(/C=N/NC(=O)Cc2ccccc2)cc(OC)c1OC`: the activity change was 11.4% (inactive).

With `O=C(CC1SC(=Nc2ccccc2)N(Cc2ccccn2)C1=O)Nc1cccc(Cl)c1` (stereo not given), the activity change was -60.7% (active).

Consider `CC(=O)NCC(=O)N1CCCC(C(=O)c2ccc3c4c(cccc24)CC3)C1` (stereo not given), for which the activity change is -13.3% (inactive).

Take `CC(C(=O)NCCc1ccc(S(N)(=O)=O)cc1)N1C(=O)CC(C)(C)Sc2ccccc21` (stereo not given): the activity change was 25.8% (inactive).

Take `O=C(COc1ccc(Br)cc1F)NC1CCN(Cc2ccccc2)CC1`: the activity change was -25.9% (inactive).

Consider `O=C1c2ccccc2C(=O)C1C(=O)C1CC1`, for which the activity change is 8.56% (inactive).

With `Cc1c(C(=O)NCC2CC2)sc(=O)n1Cc1cccc(F)c1`, the activity change was -16.4% (inactive).

Turning to `CSc1ncccc1C(=O)N1CCCC(Nc2ccc(F)c(F)c2)C1` (stereo not given), the activity change was 43.2% (inactive).

As to `O=C(CN1C(=O)NC2(CCCCCCC2)C1=O)NCc1ccc(F)cc1`, the activity change is -15.9% (inactive).

As for `O=C(C(Cl)Cl)N1CCN(c2ccccn2)CC1`, the activity change was 1.16% (inactive).

With `C[C@@H]1CN([C@H](C)CO)C(=O)CCCn2nncc2CO[C@@H]1CN(C)S(=O)(=O)c1cccc(C#N)c1`, the activity change is 3.99% (inactive).

Regarding `Cc1c(CN2CCC(CO)(CCOc3ccccc3)CC2)[nH]c2ccc(Cl)cc12`, the activity change is -96.7% (active).

Take `CCOc1ccc(C2c3[nH]c4ccccc4c3CCN2Cc2cn(CC)nc2C)cc1` (stereo not given): the activity change is 18.2% (inactive).

Take `COc1ccc2sc(N(CCCN(C)C)C(=O)c3ccc(S(=O)(=O)N(C)C4CCCCC4)cc3)nc2c1`: the activity change was -72.4% (active).

As for `CC(NC(=O)COC(=O)c1ccc2ccccc2n1)c1ccccc1` (stereo not given), the activity change is 2.13% (inactive).

On to `COc1ccc(C)cc1NC(=O)CSc1cccc[n+]1[O-]`, for which the activity change is 0.963% (inactive).

In the case of `O=C1CCNCCN1[C@H](CO)Cc1ccccc1`, the activity change is 17.5% (inactive).

On to `COc1ccc(Br)cc1/C=N/Nc1ccc(S(=O)(=O)Nc2ccccc2C(=O)O)cc1[N+](=O)[O-]`, for which the activity change is 0% (inactive).

On to `Cc1cc2c(cc1C)N1C(=O)c3cc4ccccc4cc3NC(=O)C1C(=O)N2` (stereo not given), for which the activity change is 0% (inactive).

For `O=C(NCc1ccccc1)c1onc(CSc2nc3ccccc3[nH]2)c1C(=O)NCc1ccccc1`, the activity change was -5.65% (inactive).

Regarding `Cc1cc2oc(C(=O)Nc3c(C)n(C)n(-c4ccccc4)c3=O)c(C)c2cc1Cl`, the activity change was 0% (inactive).

For the origin of these results see PubChem BioAssay AID743279 (National Center for Advancing Translational Sciences (NCATS), 2014).
